# In the library only some 1.1% were active in any assay of this set; here they are far more common.
# TrxR1 substrate = rat thioredoxin reductase 1 substrate activity; O89049; actives 0.01% (n = 390,000); Potency, µM (top dose mostly 114 µM); purified TrxR1 substrate turnover, NADPH consumption readout; AID 588456; note: nearly all actives have a fitted effect of over 50% in size
#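 Rat TrxR1, dispensed at 90 nM, was prereduced with 400 uM NADPH (final) for 5 min at ~22 deg C, then incubated with compound 15 min before 400 uM selenite. A first-read NADPH fluorescence drop versus no-compound background flagged substrates.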
# RGS4 inh = human RGS4 inhibition | P49798 | actives 0.039% (n = 390,000) | Potency, µM (top dose mostly 114 µM), hits mostly inhibitors | Transcreener GDP fluorescence polarization, RGS4-accelerated GTP hydrolysis; note: nearly all actives have a fitted effect of over 75% in size
#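 MLSMR compounds (23 nl, pin-transferred) preincubated 10 min at room temperature with a 500nM (2x) first reagent, then RGS4 at 900nM (2x) plus Transcreener GDP mix added; fluorescence polarization (620/688 nm) read before and after 90 min at 30 °C.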
# Eya2 inh = inhibitors of human Eya2 phosphatase activity. Potency, µM (top dose mostly 76.9 µM), most hits filed as inhibitors. recombinant Eya2, OMFP fluorescence dephosphorylation (OMFP is methylfluorescein phosphate). O00167. actives 0.006% (n = 330,000)
# Target sequence (O00167 whole entry, looked up): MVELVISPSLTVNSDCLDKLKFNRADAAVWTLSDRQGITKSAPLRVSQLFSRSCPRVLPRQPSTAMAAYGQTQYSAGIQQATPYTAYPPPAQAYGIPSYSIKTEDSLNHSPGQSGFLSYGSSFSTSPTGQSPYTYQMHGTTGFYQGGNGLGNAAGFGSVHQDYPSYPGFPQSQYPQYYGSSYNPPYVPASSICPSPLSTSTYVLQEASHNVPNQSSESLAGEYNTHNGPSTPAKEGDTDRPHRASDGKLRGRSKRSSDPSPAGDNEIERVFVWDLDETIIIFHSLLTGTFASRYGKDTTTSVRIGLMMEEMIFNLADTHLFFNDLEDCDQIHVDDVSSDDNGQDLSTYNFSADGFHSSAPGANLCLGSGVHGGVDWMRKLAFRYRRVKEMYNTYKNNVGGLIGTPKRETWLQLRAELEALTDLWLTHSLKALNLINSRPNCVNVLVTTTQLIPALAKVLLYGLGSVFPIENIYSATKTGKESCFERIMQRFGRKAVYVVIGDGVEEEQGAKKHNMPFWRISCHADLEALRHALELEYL
#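 Eya2 (0.2 uM) preincubated 10 min at ambient with compound, then OMFP substrate added at 50 uM; 10 min reaction in 50 mM HEPES pH 7.5, 50 mM NaCl, 5 uM MgCl2, 0.05% BSA, 1 mM DTT. Fluorescence read at Ex 485/Em 525 nm.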
# TrxR1 inh = inhibitors of rat thioredoxin reductase 1 | O89049 | recombinant rTrxR1, NADPH fluorescence consumption, selenite substrate | Potency, µM (doses to about 114 µM), most hits filed as inhibitors | actives 1% (n = 390,000) | AID 588453; note: nearly all actives have a fitted effect of over 65% in size
#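 Rat TrxR1 (90 nM in the dispensed reagent) was pre-reduced with 400 uM NADPH for 5 min at room temperature, then incubated with compound for 15 min. After 400 uM selenite was added, NADPH fluorescence (Ex 340/Em 450 nm) was followed for 8 min.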
# mIDH1 inhibitor = inhibitors of human mutant IDH1 R132H. Potency, µM (highest dose often 76.6 µM), hits mostly inhibitors. actives 0.093% (n = 390,000). O75874. IDH1-R132H enzyme, NADPH consumption, diaphorase/resazurin fluorescence; note: nearly all actives have a fitted effect of over 65% in size
#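 IDH1-R132H (0.5 ug/mL) preincubated 30 min with compound, then NADPH (0.016 mM) and alpha-KG (2 mM) added; 80 min at RT, pH 7.5. Remaining NADPH coupled via diaphorase/resazurin to fluorescence (540/590 nm); concentration-response curves normalized to no-enzyme control.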
# A number is an active result; n = inactive; u = inconclusive; x = not tested or not shown; ! = not confirmed by another sample; [ ] = dose if it differs, or a comment. Calls come from the whole dose curve; as a rule, active = well fitted curve in the direction sought with a large enough effect; inconclusive = small, poorly fitted or top-dose-only effect, or another doubt; inactive = no such curve, though single readings can be large; an effect the other way counts as inactive or inconclusive.
SMILES,TrxR1 substrate,RGS4 inh,Eya2 inh,TrxR1 inh,mIDH1 inhibitor
CCOCCCNC1=C(Cl)C(=O)c2ccccc2C1=O,n,n,n,7.1µM,n
CS(=O)(=O)c1ccc(S(=O)CC(=O)Oc2ccc(Cl)cc2)c([N+](=O)[O-])c1 (stereo unspecified),n,u,n,1.78µM,n
c1ccc2sc(C3CCN(Cc4nnnn4Cc4ccc5c(c4)OCO5)CC3)nc2c1,n,n[11.4 µM],n,n,n
Cc1ccc(NC(=O)CO/N=C(\N)c2nonc2N)cc1C,n,n,n,n,n
O=C1C(=O)C(c2ccc(O)cc2O)Oc2cc(O)cc(O)c21 (stereo unspecified),n,n,x,4.5µM,x
O=C1CN(CC(=O)N2CCOCC2)c2ccccc2O1,x,x,n,x,x
CCCCc1nc(S(=O)(=O)c2ccc(Cl)cc2)c(N2CCOCC2)o1,n[11.4 µM],n[11.4 µM],n,1.58µM,n
Cc1cccc(N(Cc2cc(=O)[nH]c3ccccc23)C(=O)CCl)c1,n,n,n,3.98µM,n
COc1ccc(CN2CCNC(=O)C2CC(=O)NCc2cc(C)n(C)n2)c(F)c1 (stereo unspecified),n,n,n,40µM,n
CC(=O)N1N=C(c2ccccc2O)OC1(C)CC(=O)Nc1ccccc1 (stereo unspecified),n,n,n,n,n
CC(C)(C)OC(=O)N1CCc2onc(-c3ccc([N+](=O)[O-])cc3)c2C1=O,x,x,x,x,n
O=C1C=C(N2CCOCC2)c2ccccc2C1=O,25µM,n,n,u,n
COc1ccc([C@@H]2[C@H]3CN(C(C)=O)CC=C3C(C#N)=C(N)C2(C#N)C#N)c2ccccc12,n,n,n,n,n
CC1(C)Oc2ccc3ccc(=O)oc3c2/C(=C/Nc2ccc(O)cc2)C1=O,n,n,n,n,n
Cn1c(N)c(Sc2ccccc2[N+](=O)[O-])c(=O)n(C)c1=O,n,n,n,n,n
O=C(N/N=C/c1ccc(N2CCOCC2)o1)c1cccc(C(F)(F)F)c1,n,u,n,7.1µM,n
Cc1ccc2nc(/C(C#N)=C\c3ccc([N+](=O)[O-])o3)[nH]c2c1,n,n,n,u,n
Oc1cc(NCCN2CCOCC2)cc2cccnc12,n,n,n,11µM,x
Cc1cccc(N2CCN(C(=S)c3ccc([N+](=O)[O-])cc3)CC2)c1,n,u,n,n,n
CC(CP(=O)(O)O)NC(=O)Cc1ccccc1 (stereo unspecified),n,n,n,n,n
C#CCOCCOCCOCCNc1nc(N2CCOCC2)nc(N2CCN(C(=O)CCCCCCCCCCNC(=O)[C@@H]([C@H](C)CC)n3cc(CCCCCN)nn3)CC2)n1,n,n,n,n,n
CC(C)c1nc2sc3c(NCc4ccccc4)ncnc3c2c2c1COC(C)(C)C2,n,n,n,n,n
O=C(/C=C/c1cccnc1)/C=C/c1cccnc1,n,u,n,18µM,n
COC(=O)C(NNc1ccc(F)cc1)(NC(=O)c1ccccc1)C(F)(F)F (stereo unspecified),n,n,n,n,n
CCCC(=O)N(Cc1cc(=O)[nH]c2ccccc12)c1cccc(C)c1,n,n,n,n,n
C=CSc1sc(Cl)c(N2CCOCC2)c1[N+](=O)[O-],n,n,n,n,n
Cc1ccc(S(=O)(=O)NC2OC(=O)C(Cl)=C2Cl)cc1 (stereo unspecified),n,n,n,10µM,n
CCOC(=O)/C=C1\CN(Cc2cc(OC)c(OC)c(OC)c2)S(=O)(=O)c2ccc(C(F)(F)F)cc21,n,n,n,50µM!,n
O=C(Nc1ccc(-c2nc3ncccc3o2)cc1)c1ccc(Br)o1,n,n,n,n,n
CC(Oc1ccccc1)C(=O)N[C@@H]1C(=O)N2[C@@H]1SC(C)(C)[C@@H]2C(=O)OCc1ccccc1 (stereo partly specified),n,x,x,50µM,x
